{"source": "PubChem BioAssay AID1963315", "about": "(National Center for Advancing Translational Sciences (NCATS), 2024)", "note": "Results filed as inconclusive are left out. A number with no mark means an inactive call. Activity calls are given as the source filed them. Calls come from the whole dose curve.", "data": [{"molecular_target": "Tyrosine-protein kinase ABL1 (Homo sapiens) (UniProt P00519)", "sequence (P00519 whole entry, looked up)": "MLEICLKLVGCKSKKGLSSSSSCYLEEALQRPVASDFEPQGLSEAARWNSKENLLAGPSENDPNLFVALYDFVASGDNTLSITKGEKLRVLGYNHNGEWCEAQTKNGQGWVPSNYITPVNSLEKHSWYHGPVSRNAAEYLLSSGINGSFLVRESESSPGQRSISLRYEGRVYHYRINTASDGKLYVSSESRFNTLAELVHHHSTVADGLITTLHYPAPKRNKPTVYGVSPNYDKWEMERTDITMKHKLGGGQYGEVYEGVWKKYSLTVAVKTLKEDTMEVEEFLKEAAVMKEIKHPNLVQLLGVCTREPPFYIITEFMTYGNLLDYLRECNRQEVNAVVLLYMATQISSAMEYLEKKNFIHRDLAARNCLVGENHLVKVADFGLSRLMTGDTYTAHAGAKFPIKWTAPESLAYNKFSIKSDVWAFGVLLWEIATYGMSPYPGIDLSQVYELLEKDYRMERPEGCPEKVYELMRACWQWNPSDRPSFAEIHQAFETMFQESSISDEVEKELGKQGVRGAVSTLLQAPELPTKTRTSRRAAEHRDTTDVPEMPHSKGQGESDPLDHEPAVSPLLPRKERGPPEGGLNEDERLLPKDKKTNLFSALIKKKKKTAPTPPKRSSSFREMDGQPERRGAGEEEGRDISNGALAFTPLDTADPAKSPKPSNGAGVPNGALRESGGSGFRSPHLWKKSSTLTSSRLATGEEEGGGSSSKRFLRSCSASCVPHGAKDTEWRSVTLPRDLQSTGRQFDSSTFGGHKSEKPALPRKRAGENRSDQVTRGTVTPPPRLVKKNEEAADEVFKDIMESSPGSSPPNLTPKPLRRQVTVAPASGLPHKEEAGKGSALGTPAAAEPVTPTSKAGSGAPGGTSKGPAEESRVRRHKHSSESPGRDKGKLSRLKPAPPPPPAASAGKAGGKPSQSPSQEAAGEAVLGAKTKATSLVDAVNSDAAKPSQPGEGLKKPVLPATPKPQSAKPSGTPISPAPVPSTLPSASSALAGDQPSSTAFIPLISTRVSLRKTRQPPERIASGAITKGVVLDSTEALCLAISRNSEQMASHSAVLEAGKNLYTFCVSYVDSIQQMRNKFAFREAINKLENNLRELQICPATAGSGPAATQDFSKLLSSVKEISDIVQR", "assay": "ABL1 kinase (ABL1-N-HiBiT) SDR gain of signal screen", "conditions": "Purified ABL1-N-HiBiT enzyme, Nano-Glo HiBiT luminescence, 30 min compound incubation; series mostly up to 32.9 µM; activity change, gain of signal: at the top concentration", "text": "National Center for Advancing Translational Sciences (NCATS),\nNational Institute of Health (NIH), Maryland\nDiscovery and optimization of novel protein-binding ligands underlies many of the methods and applications of biology, drug discovery, clinical diagnostics, and environmental toxicology. Assays for detecting the interaction of, for example, a molecule with a macromolecular target also referred to here as the target of interest (TOI) is dependent on a compatible output technology. Depending on the nature and knowledge surrounding the TOI, whether a receptor, enzyme, regulatory subunit or scaffold, or a sequence-defined nucleic acid folded into a complex tertiary structure, assay strategies can vary widely.\nHere we exploit ligand-biased changes in the structural dynamics of the target protein to control reporter alpha complementation allowing a non-competitive, non-functional, non-separation measure of ligand-target interaction.\nSecondly, we show the specificity and sensitivity of the SDR for the Abelson tyrosine kinase (ABL1) compared to the serine/threonine protein kinase A, using an enriched chemical library of 128 compounds selected, in part, for activity annotated with ABL1 kinase activity using the Pharos database (3).\n(1) A. S. Dixon et al., NanoLuc Complementation Reporter Optimized for Accurate Measurement of Protein Interactions in Cells. ACS Chem Biol 11, 400-408 (2016).\nChemistry & Biology, 19, 1060 - 1072 (2012).\n(3) K. J. Kelleher et al., Pharos 2023: an integrated resource for the understudied human proteome. Nucleic Acids Res 51, D1405-D1416 (2023).\nPROTOCOL TABLE (as described by Inglese J, Shamu CE and Guy RK. 2007)\nSEQUENCE No. (e.g., 1, 2, 3, etc.); […] (e.g., C. elegans, Compounds, Incubation, Read, etc.); VALUE and DESCRIPTION.\n1. Reagent. Dispense 4 uL ABL1-N-HiBiT enzyme per well at a final enzyme concentration of 10 nM in buffer without ATP (SDR assay) into columns 2-48 of four replicate Greiner 1536-well white, solid bottom high base, medium plates per assay. Dispense respective buffer without enzyme at 4 uL/well in column 1 of assay plates using BioRaptr 2.\n2. Compounds. Library compounds added at 23 nL/well by pin transfer. DMSO neutral control and imatinib positive control added at 25 nL/well, transfer by Mosquito dispenser.\n3. Incubation. Incubate enzyme and compounds at room temperature for 30 min, protected from light.\n4. Reagent. (SDR assay) Add 3 uL/well of Nano-Glo HiBiT reagent (Promega) to assay plates with or without ATP.\n5. Incubation. (SDR assay) Incubate enzyme solution and HiBiT reagent at room temperature for 10 min, protect from light.\n6. Detector. (SDR assay) Luminescence measured using CCD-based camera (ViewLux) with settings as follows: Exposure, 1 sec; Gain, High; Speed, Slow; Binning, 2X.\nInglese J, Shamu CE and Guy RK, Reporting data from high throughput screening of small molecule libraries, Nature Chemical Biology, 2007, 3(8): 438-441. doi.org/10.1038/nchembio0807-438.", "units": {"activity change, gain of signal": "%"}, "values": [{"smiles": "CCNC(=O)C[C@@H]1N=C(c2ccc(Cl)cc2)c2cc(OC)ccc2-n2c(C)nnc21", "activity change, gain of signal": 7.17}, {"smiles": "O=[N+]([O-])O[C@H]1CO[C@H]2[C@@H]1OC[C@H]2O[N+](=O)[O-]", "activity change, gain of signal": 8.76}, {"smiles": "Cc1[nH]nc2ccc(-c3cncc(OC[C@@H](N)Cc4c[nH]c5ccccc45)c3)cc12", "activity change, gain of signal": -23}, {"smiles": "C/C(O)=C(\\C#N)C(=O)Nc1cc(Br)ccc1Br", "activity change, gain of signal": -83.3}, {"smiles": "N#Cc1cn([C@@H]2O[C@H](CO)[C@H](O)[C@@H]2O)c2ncnc(N)c12", "Potency": "6.05 µM (active)"}, {"smiles": "O=C(NCCCNc1nc(Nc2ccc(N3CCOCC3)cc2)ncc1C1CC1)C1CCC1", "activity change, gain of signal": -15.7}]}]}
